Measurements taken from paper PMC4336329 (PLoS ONE, 2015).
Screen size: about 310,000 compounds; about 14,000 (4.5%) showed an effect of 50% or more. Effects have a minus sign here. The sample as a whole holds a higher share of strong results than the screen did.

molecular target: human ether-à-go-go-related gene (hERG) potassium channel (human, UniProt Q12809); test: primary screen, population patch clamp on CHO cells stably expressing hERG; higher = less effect of the substance
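Also: peak tail current of the secondary pulse compared with the same well before compound.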

Chain of human ether-à-go-go-related gene (hERG) potassium channel (Q12809 whole entry, looked up): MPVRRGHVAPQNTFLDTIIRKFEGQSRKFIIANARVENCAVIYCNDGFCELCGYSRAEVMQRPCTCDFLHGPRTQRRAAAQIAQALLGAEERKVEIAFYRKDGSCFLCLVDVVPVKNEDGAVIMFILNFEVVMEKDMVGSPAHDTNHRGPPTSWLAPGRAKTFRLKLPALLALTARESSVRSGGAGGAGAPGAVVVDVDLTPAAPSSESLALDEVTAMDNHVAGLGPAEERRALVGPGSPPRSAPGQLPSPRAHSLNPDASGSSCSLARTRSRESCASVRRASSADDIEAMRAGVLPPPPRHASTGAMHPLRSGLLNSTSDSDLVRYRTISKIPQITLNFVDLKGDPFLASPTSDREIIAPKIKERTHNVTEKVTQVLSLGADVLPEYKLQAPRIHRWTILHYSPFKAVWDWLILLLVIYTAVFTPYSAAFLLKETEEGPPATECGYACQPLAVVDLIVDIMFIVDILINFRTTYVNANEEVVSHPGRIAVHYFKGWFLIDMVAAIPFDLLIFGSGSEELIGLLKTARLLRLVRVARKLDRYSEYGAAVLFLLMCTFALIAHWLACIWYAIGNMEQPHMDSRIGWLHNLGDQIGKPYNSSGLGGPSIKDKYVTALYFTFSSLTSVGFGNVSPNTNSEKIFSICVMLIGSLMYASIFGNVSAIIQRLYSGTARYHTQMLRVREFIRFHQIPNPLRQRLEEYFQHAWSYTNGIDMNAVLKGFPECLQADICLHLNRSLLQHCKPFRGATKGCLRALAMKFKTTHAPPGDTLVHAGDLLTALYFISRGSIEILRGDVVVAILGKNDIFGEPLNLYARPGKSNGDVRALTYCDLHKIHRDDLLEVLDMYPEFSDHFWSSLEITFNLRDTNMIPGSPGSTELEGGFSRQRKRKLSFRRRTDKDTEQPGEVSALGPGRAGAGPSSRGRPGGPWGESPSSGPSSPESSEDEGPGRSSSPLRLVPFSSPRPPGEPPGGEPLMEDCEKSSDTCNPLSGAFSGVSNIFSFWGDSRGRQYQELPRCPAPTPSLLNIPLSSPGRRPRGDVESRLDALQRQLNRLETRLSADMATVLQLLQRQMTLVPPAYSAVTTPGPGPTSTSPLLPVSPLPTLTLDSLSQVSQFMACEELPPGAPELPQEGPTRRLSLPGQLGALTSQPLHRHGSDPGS

Compound | hERG current change (%, negative = inhibition) at 10uM [%]
COc1cc(OC)cc(C(=O)NNC(=S)NC(=O)c2cccnc2)c1 | 14.4
O=C1CCC(C(=O)N2CCCC(C(=O)c3ccc4c5c(cccc35)CC4)C2)=NN1 (centres unmarked) | -17.9
CCc1ccc(O)c(CNCCNCc2cc(CC)ccc2O)c1 | -55.2
CCOC(=O)C1CSC(CC(=O)Nc2ccc(Cl)cc2)C(=O)N1 (centres unmarked) | -14.9
OCCC1CN(Cc2ccc(Oc3ncccn3)cc2)CCN1C1CCCCC1 (centres unmarked) | -7.34
O=C1Nc2ccc(S(=O)(=O)N3CCCC3)c3cccc1c23 | -7.57
O=C(O)CCC(=O)Nc1ccc(F)cc1 | 12.7
CC(Sc1nnnn1-c1ccc(O)cc1)C(=O)NC1CCCCC1C (centres unmarked) | -9.23
CCOC(=O)c1c(C)n(CCN2CCN(C)CC2)c2ccc(OC)cc12.Cl | -20.2
COc1ccc(-c2nc3n(c(=O)c2C#N)CCCS3)cc1 | -4.57
O=C1COc2ccc(NC(=O)c3ccccc3C(=O)O)cc2N1 | 21.6
CCOc1cc(CNc2ccc3c(c2)OCCO3)cc(Br)c1OCC(N)=O | -17.6
O=C(CSc1ncccc1C(=O)O)c1ccccc1 | 6.47
COc1ccccc1Nc1nc(N)nc(CSc2ncccn2)n1 | -24.2
CC(C)CCOC(=O)C[N+](C)(C)CCOC1CC2CCC1(C)C2(C)C.[Cl-] (centres unmarked) | -16.3
COc1ccc(N2CCN(CCCNC(=O)CCCn3c(=O)[nH]c4ccsc4c3=O)CC2)cc1 | -9.7
C=CCn1c(=O)c2ccccc2n2c(SCc3nc4ccccc4s3)nnc12 | -34.4
CCC(C(=O)O)n1nc(-c2ccccc2)c2cc(Cl)ccc21 (centres unmarked) | 13.8
O=C(CSc1ccc(Cl)cc1)NCc1ccncc1 | -14.2
Cc1ccc(CNC(=O)C2CCCC2)cc1 | 8.93
O=C(O)C(Cc1c[nH]c2ccccc12)N1C(=O)c2ccccc2C1=O (centres unmarked) | -2.61

Compound | hERG current change (%, negative = inhibition) at 10uM [%]
COc1ccc(CN(C)C(=S)Nc2ccc(Cl)cc2)cc1 | -20.7
Cc1noc(NS(=O)(=O)c2ccc(NC(=O)CSc3nc4ccccc4s3)cc2)c1C | -2.99
N#C/C(=C\c1ccco1)Sc1nc2ccccc2s1 | 0.525
Cc1ccn2c(-c3csc(NCc4ccccc4)n3)c(C)nc2c1.Cl | -72.4
O=C(Nc1ccc(Cl)cc1)Nc1ccccc1CC[N+](=O)[O-] | 7.79
C#CC[N+](C)(C)CCCCCCCCCC.[Br-] | -38.4
O=C(O)CCC(NC(=O)c1cncc(O)c1)C(=O)O (centres unmarked) | -4.94
COc1ccc(NC(=O)c2nnn(CC(=O)Nc3ccccc3OC)c2N)c(OC)c1 | 0.272
Cc1cc(C)nc(SCc2ccc(C(=O)N/N=C/c3cccnc3)cc2)n1 | -17.3
CCO[C@@H]1OC(C(=O)N2CCN(Cc3ccc4c(c3)OCO4)CC2)=C[C@H](C2CCCCC2)[C@H]1CCCO | -17.8
COc1ccc(CN(CC(=O)NCCc2ccccc2)C(=O)CCC(=O)Nc2ccccn2)cc1 | -27.1
Cn1nccc1C(=O)N1CCc2c([nH]c3ccccc23)C1c1ccc(F)cc1 (centres unmarked) | -19.4
CC(=O)c1ccc(Nc2ccc(-c3ccccc3C)nn2)cc1 | -17.5
COc1ccccc1NC(=S)N(Cc1ccccc1)Cc1cccs1 | 14.9
C[C@H](NC(=O)OCc1ccccc1)C(=O)NNC(=O)[C@H](Cc1ccccc1)NC(=O)OC(C)(C)C | 31.2
COc1ccc(CCNC(=O)c2cc3c(=O)n4ccccc4nc3n(CCCN3CCOCC3)c2=N)cc1 | -79
Cc1ncoc1C(=O)N1CCCC(C(=O)Nc2cccc(-c3ccc(F)cc3)c2)C1 (centres unmarked) | -36.4
CC(C)c1nnc(NC(=O)c2cc3ccccc3o2)s1 | 11.1
CC(NC(=O)Cn1nc(-c2ccccc2)ccc1=O)c1ccccc1 (centres unmarked) | -13.4
CCOC(=O)N1CCc2c(sc(NC(=O)c3ccc(S(=O)(=O)N4CCCC4)cc3)c2C#N)C1 | 19.3
CCCCP(=O)(CCCC)Cc1ccccc1O | 13.9

Compound | hERG current change (%, negative = inhibition) at 10uM [%]
CCN(CC)C(=O)CN1CCC(n2c(C)nc3cc(C(F)(F)F)ccc32)CC1 | -32.8
O=C(O)/C=C/c1ccc2ccccc2n1 | 2.35
CCOc1ccc(CN2CCN(Cc3nc(C(C)C)cs3)CC2CCO)cc1 (centres unmarked) | -82.2
Cc1ccccc1NC(=O)COC(=O)c1cc(=O)c2ccccc2o1 | -67.4
Cc1ccc(-n2ncc3c2CCCC3NC(=O)CSc2ccccn2)cc1C (centres unmarked) | -17.2
COc1ccc(C(=O)C2CCCN(C/C=C/c3ccccc3OC)C2)c(OC)c1 (centres unmarked) | -77.5
O=C(Nc1ccccc1C(=O)N1CCCC1)c1ccc(Cl)cc1Cl | 14
O=C(Nc1cc(C(F)(F)F)ccc1Cl)c1ccc(NC(=O)C(F)(F)F)cc1 | 0.159
CCc1ccc2[nH]c(=O)c(CN(CCN(CC)CC)C(=O)Nc3ccccc3OC)cc2c1 | -76.5
C[n+]1c2n(c3ccccc31)N=C(c1ccc(Cl)cc1)CS2.[Br-] | -69
CN(C)c1ccc(C2SCCN2C(=O)c2ccc([N+](=O)[O-])cc2)cc1 (centres unmarked) | -66.7
Cn1nc([N+](=O)[O-])nc1N1CCOCC1 | 23.7
Cc1ccc(-c2cnc(NC(=O)CCC(=O)N3CCCCC3)n2C)cc1 | -6.45
C/C(=N\Nc1nc(-c2ccccn2)nc2ccccc12)c1ccc(F)cc1 | 11
CC#CCCc1nc2ccccc2c(=O)n1N | 15.9
CCCc1cc(=O)oc2c(C)c(OCC(=O)N3C[C@H]4C[C@@H](C3)c3cccc(=O)n3C4)ccc12 | -23.9
CCCN(CCC)CCN1C(=O)C2C(C(=O)Nc3ccc(C)cc3)C3C=CC2(O3)C1C(=O)NC1CCCCC1 (centres unmarked) | -30.2
C=CCn1c(O)c(C(C)=NCCc2c[nH]c3ccccc23)c(=O)[nH]c1=O | -31.9
COCCNC(=O)C(=O)NNC(=O)CCc1ccccc1 | 8.78
O=C(c1cccc(S(=O)(=O)N2CCOCC2)c1)N1CCN(C/C=C/c2ccccc2)CC1 | -46.3
CCN1CCN(c2ccc(S(=O)(=O)N3CCCCC3)cc2NC(=O)/C=C/c2ccc(OC(F)F)cc2)CC1 | -50.2

Compound | hERG current change (%, negative = inhibition) at 10uM [%]
COc1ccc(N2CCN(C(=O)c3ccc(C)cc3)CC2)c([N+](=O)[O-])c1 | -62.9
COc1ccccc1/C=C1\SC(=S)N(CCC(=O)NCCc2ccc(O)cc2)C1=O | 15.1
Cc1nonc1OCC(C)(COc1nonc1C)NC(=O)c1ccc(Cl)cc1 | -61.1
Cc1nc(N/N=C/c2ccc(Br)cc2)cc(N2CCOCC2)n1 | -0.525
O=C(CNC(=O)C1COc2ccccc2O1)N/N=C/c1cc(Br)c(O)c(Br)c1 (centres unmarked) | -7.99
Cc1c(Cl)c([N+](=O)[O-])nn1CC(=O)N1CCN(Cc2ccccc2)CC1 | -71
CC1CCC(NC(=O)c2nn(C)c3c2CSc2ccccc2-3)CC1 (centres unmarked) | 3.11
COc1ccc(-c2nc(SCC(=O)N3CCOCC3)n[nH]2)cc1 | -4.25
O=C(CN1CCN(C(=O)C2CCCO2)CC1)Nc1ccc(F)cc1 (centres unmarked) | -66.1
CCOC(=O)N1CCC(N2C(=O)c3ccccc3C2Nc2ccc(C)cc2)CC1 (centres unmarked) | -32.8
Cc1nn(C)c(C)c1CCC(=O)NC1CC(C)(C)Cc2c1cnn2-c1ccccc1 (centres unmarked) | -28.1
COc1ccc(CNCc2ccc3c(c2)OCO3)cc1Br.O=C(O)C(=O)O | -23.1
Cc1cc(C)nc(N2CCC(C(=O)NCc3ccco3)CC2)n1 | -1.73
CC12CCC(=O)N1C(C(=O)NCc1ccccc1Cl)CS2 (centres unmarked) | -9.42
CCCCCCNCC(=O)N1CCC(Cc2ccccc2)CC1 | -71.7
CCN(CC)S(=O)(=O)c1cc(C(=O)Nc2cccnc2)ccc1Cl | -67.9
Fc1ccccc1-c1[nH]ncc1-c1nnnn1-c1ccccc1 | 5.39
O=C(O)C1=CC2c3ccccc3C1c1ccccc12 | 17.4
CC(C)[C@H](NC(=O)OCc1ccccc1)C(=O)OCC(=O)N1CCN(c2ccccc2)CC1 | -58.3
COc1ccc2oc(C(=O)CCC(=O)O)c(N)c2c1 | 4.93
